Measurements from PubChem BioAssay (NCI).
Values joined by “and” are separate entries in the source; they are usually repeats but may differ in a detail not shown here. Identical values can stand only once. Compounds without any hit were thinned out: in the full panel of roughly 79,000, 15% have a hit. Unmarked numbers belong to inactive results. Active and inactive are the calls of the source. Rule as the data show it: active = growth inhibition above about 70%; inactive = the rest.

Key:
[1] = NCI Yeast Anticancer Drug Screen. Data for the rad50 strain (AID 155);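 also: 0% = growth of vehicle-only cultures of the same strain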; conditions: S. cerevisiae rad50 strain growth inhibition; at 50.0 µM; hits give high values
How it was run: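 Genetically altered yeast (DNA repair pathway); compound treatment; growth inhibition vs vehicle ctrl.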

[2] = NCI Yeast Anticancer Drug Screen. Data for the mec2-1 strain (AID 157); conditions: S. cerevisiae mec2-1 strain, at 50.0 µM, hits give high values
How it was run: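 Strain: mec2-1 (DNA repair/cell cycle alteration). Compound exposure, then growth measured; inhibition expressed relative to vehicle.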

[3] = NCI Yeast Anticancer Drug Screen. Data for the sgs1 mgt1 strain (AID 161);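 also: 0% = growth of cultures given vehicle only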; conditions: S. cerevisiae sgs1 mgt1 strain, at 50.0 µM, hits give high values
How it was run: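 Read-out: growth inhibition vs vehicle controls. Cells: mutant yeast strain deficient in DNA damage repair.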

[4] = NCI Yeast Anticancer Drug Screen. Data for the cln2 rad14 strain (AID 165);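 also: 0% = growth equal to vehicle treated cultures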; conditions: S. cerevisiae cln2 rad14 strain, at 50.0 µM, hits give high values
How it was run: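 Compounds are applied to the cln2 rad14 yeast strain, and growth is then compared with that of vehicle-treated cultures to give inhibition.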

[5] = NCI Yeast Anticancer Drug Screen. Data for the bub3 strain (AID 167); conditions: S. cerevisiae bub3 mutant strain, at 50.0 µM, hits give high values
How it was run: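 Yeast carrying a defined mutation is treated with each compound, and growth is compared with that of vehicle-exposed cells to give inhibition.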

[6] = NCI Yeast Anticancer Drug Screen. Data for the mlh1 rad18 strain (AID 175); conditions: S. cerevisiae mlh1 rad18 strain growth inhibition; at 50.0 µM; hits give high values
How it was run: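 Read-out is yeast growth inhibition, calculated against vehicle-only controls. The compound was applied to a strain engineered with DNA damage repair alterations.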

| SMILES | growth inhibition [1] | growth inhibition [2] | growth inhibition [3] | growth inhibition [4] | growth inhibition [5] | growth inhibition [6] |
| --- | --- | --- | --- | --- | --- | --- |
| COC1=N[C@]2(O)C[C@]3(C)[C@@H](O)CC[C@H]3[C@@H]3CCC4=CC(=O)CC[C@]4(C)[C@]32S1 | 7.4% | 10.6% | 2.3% | -22.7% | 33.8% | 3.2% |
| O=C1CC23c4ccccc4N4C(=O)CC5OCC=C6CN1C2CC6C5C43 (stereo not drawn) | 4.1% | -34.5% | -7.15% | 7.9% | 12.8% | 6.8% |
| CCNC(=O)C(C)Br (stereo not drawn) | 19.4% | 13.1% | 23.5% | -3.55% | 6.5% | 23.9% |
| O=P(O)(OCCc1ccccc1)Oc1ccccc1O | -6.05% | -4.55% | -20.7% | -1.15% | -10.7% | 13.6% |
| O=P1(CCBr)NCCCO1 (stereo not drawn) | -5.25% | 14.6% | -3.6% | -59.4% | -10.4% | 7.5% |
| O=C(CC(=O)C(F)(F)F)c1cccs1.O=C(CC(=O)C(F)(F)F)c1cccs1.O=C(CC(=O)C(F)(F)F)c1cccs1.[Eu] | 27.7% | 37.6% | 39.5% | 9.4% | 39% | 23.1% |
| Nc1cccc2scnc12 (tested in a mixture with another compound) | -13.9% | 3.8% | 29.7% | -7.85% | -10.3% | 19.1% |
| CCCCCCCCCCCCCCCCOc1ccc(S(=O)(=O)F)cc1C(=O)Nc1ccc(S(=O)(=O)Nc2cccc3ccccc23)cc1 | 3.3% | 1.9% | -2.75% | -3.05% | -0.3% | 5.35% |
| [CH3][Sb]1([Cl])[CH2]CC[CH2]1 | 0.2% | 26.1% | -5.6% | -3.1% | 32.5% | 27% |
| CCO[C@@H]1c2cc3c(cc2[C@@H](c2cc(OC)c(O)c(OC)c2)[C@H]2C(=O)OC[C@@H]21)OCO3 | 88.1% (active) | 92.2% (active) | 89% (active) | 85.2% (active) | 88.5% (active) | 87.5% (active) |
| CN(C)CCCCCCN(C)C | -8.85% | 3.9% | -12.5% | -9.8% | 6.9% | -4.75% |
| NC(=O)OCC(O)c1ccccc1 (stereo not drawn) | -11.6% | 10% | -22.6% | -27.8% | -19.9% | 2.2% |
| Oc1ccc(C(O)C2CCCCN2)cc1O (stereo not drawn) | -10.5% | -20.9% | -0.25% | -17.9% | -16.8% | -0.45% |
| O=C([O-])C[OH+]c1ccc(Cl)cc1Cl.O=C([O-])C[OH+]c1ccc(Cl)cc1Cl.[Ni+2] | 10.3% | 21.6% | 18.9% | 3.1% | 3.85% | 41.5% |
| O=C(NCC(O)CO)c1cc([N+](=O)[O-])cc([N+](=O)[O-])c1N(CCCl)CCCl (stereo not drawn) | 31.8% | 19.8% | 28.7% | 2.05% | 13.9% | 12.6% |
| CC(=O)CC(C)=O.CC(=O)CC(C)=O.[Ni] | -39% | -31.4% | -1.1% | 31.1% | -6.35% | -25.4% |
| CCOP(=O)(OCC)C(C#N)Cc1ccco1 (stereo not drawn) | -19.2% | -23.9% | -14.1% | -9.4% | -4.1% | 1.9% |
| O=C(O)C1C2Cc3ccccc3C21 (stereo not drawn) | 18.1% | 10.4% | -8.35% | -5.9% | -20.3% | -12.6% |
| O=[N+]([O-])c1ccc2c(c1)Oc1cccnc1[Se]2 | 16.1% | 8.6% | 20.9% | 8.25% | -11.5% | 38.8% |

| SMILES | growth inhibition [1] | growth inhibition [2] | growth inhibition [3] | growth inhibition [4] | growth inhibition [5] | growth inhibition [6] |
| --- | --- | --- | --- | --- | --- | --- |
| CCCCC1(C(C)C)C(=O)NC(=O)N(C)C1=O (stereo not drawn) | -5.55% | 8.9% | 5.15% | -12.7% | 5.75% | 5.3% |
| NC(N)=NOCC[C@@H](N)C(=O)O | -0.5% | -3.7% | 8.85% | 20.2% | 1.4% | 11.7% |
| CN(c1ccccc1)[N+](=O)[O-] | -9.45% | -12.2% | -14.2% | -5.1% | -7.8% | -5.3% |
| O=C1NC(=O)C(F)C(O)N1 (stereo not drawn) | -22.8% | -17.8% | -6.15% | -14.8% | 16.1% | -8.2% |
| CSCC(NP1(=O)SC(NN=C2CCCCC2)=NC1(C)C)C(=O)O (stereo not drawn) | 12.2% | 3.95% | 2% | -5.5% | -0.15% | 18.6% |
| O=C(O)c1cc(CCl)ccc1O | -0.05% | -7.95% | -15.7% | -14% | 4.75% | -1.7% |
| CC(=O)O[C@H]1CCC2[C@@H]3CCC4c5nonc5CC[C@]4(C)C3CC[C@@]21C (stereo partly drawn) | 28.4% | 5.55% | 22.9% | 35.1% | 27.6% | 17.9% |
| CC1C2Cc3ccc(O)cc3C1(C)CCN2CCC(=O)c1ccccc1 (stereo not drawn) | -8.85% | 1.4% | -7.3% | 18.2% | 5.6% | 9.55% |
| CCCCOP(=O)(OCCCC)OC(C)C(C)=O (stereo not drawn) | -0.15% | 2.75% | 5.6% | 0.45% | 5.15% | -2.05% |
| COP(=O)(Cc1ccccc1)OC | -1% | 5.15% | -0.95% | -43.1% | 2.3% | -11.8% |
| CCOC(=O)CC(=O)C(F)(F)F.CCOC(=O)CC(=O)C(F)(F)F.[Ni] | -21% | 14.4% | -12.2% | 24.4% | 12.6% | -0.95% |
| COCCOC(=O)CCl | -4.35% | 0.4% | 10.9% | 0.45% | -0.7% | 25.5% |
| Oc1ccc(Nc2c3ccc(Cl)cc3nc3ccc(-c4ccccc4)cc23)cc1CN(CCCl)CCCl | 98.4% (active) | 98.7% (active) | 98.8% (active) | 98.3% (active) | 93.5% (active) | 97.5% (active) |
| CC1CN(C2CCCCC2)CO1 (stereo not drawn) | -0.6% | -30.8% | 0.8% | -10.8% | -20.5% | -32.2% |
| CN(C)CCC(C)(C#N)c1ccccc1 (stereo not drawn) | 8.9% | 5.7% | -4.8% | -7.05% | 13.9% | 21.1% |
| CN1CC=C(c2cccn2C)CC1 | -24.2% | -24.9% | -6.45% | 4.05% | -10.4% | -37.8% |
| C[N+](C)(C)Cc1cccc([N+](=O)[O-])c1 | -47.9% | -5.5% | -3.8% | -40.7% | -4% | 13.2% |
| O=C1CCCC2C3CC(CN12)C1CCCCN1C3 (stereo not drawn) | 9.85% and 15.7% | -18.3% and -13.9% | -3.4% and 6.75% | 9.05% and 21.3% | -11.8% and 26.9% | -29.3% and 32.3% |
| COC1C(=[N+]=[N-])C(=O)NC(=O)N1C (stereo not drawn) | 21% | -3.4% | 34.9% | -7.65% | 20.3% | 20.5% |
